15 compounds from PubChem BioAssay (NCI) can be followed below.

Some test systems named below: SR leukemia; RPMI-8226 leukemia; OVCAR-8 ovarian; OVCAR-5 ovarian; OVCAR-4 ovarian; IGROV1 ovarian; OVCAR-3 ovarian; HS 578T breast; NCI/ADR-RES ovarian; SK-OV-3 ovarian.
What all share (experiment): NCI-60 one-dose screen, 48 h (100 = growth as untreated, 0 = no growth, -100 = all killed)
Common to all, as to conditions: 10 µM unless noted

The panel holds about 83,000 compounds, 20% with a hit somewhere; the sample as a whole holds those more often.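 Growth was measured after 48 h exposure to one concentration of compound in 96-well plates. Values under 10 count as active.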 Unmarked numbers belong to inactive results. Activity calls are given as the source filed them.

Take `Cc1ccc(-c2nc(C(Cl)Cl)n3nc(-c4ccccc4)cc3n2)cc1`: the growth in the experiment with SR leukemia was 87.6%; in the experiment on RPMI-8226 leukemia, 2.55% (active); in the experiment on OVCAR-8 ovarian it was 35.3%; in the experiment on OVCAR-5 ovarian, 120%; with OVCAR-4 ovarian, 48%; in the experiment on IGROV1 ovarian, 56.4%. Also, the growth was -83.7% (active) in the experiment on OVCAR-3 ovarian, 31.5% in the experiment on HS 578T breast and 18.8% in the experiment on NCI/ADR-RES ovarian.

Regarding `C=C[C@@H]1C[C@H](O)Cc2cc(F)ccc2N1`, the growth with SR leukemia was 73.6%; in the experiment with RPMI-8226 leukemia, 73.2%; in the experiment on OVCAR-8 ovarian, 102%; with OVCAR-5 ovarian, 95.7%; in the experiment on OVCAR-4 ovarian, 101%; in the experiment on SK-OV-3 ovarian it was 104%. Also, the growth in the experiment with IGROV1 ovarian was 131%; with OVCAR-3 ovarian it was 102%; in the experiment on HS 578T breast it was 90.6%; with NCI/ADR-RES ovarian, 105%.

In the case of `O=C(NNC(=O)N1c2ccccc2C=Cc2ccccc21)c1ccc2ccccc2c1`, the growth in the experiment with SR leukemia is 87.2%; in the experiment on RPMI-8226 leukemia, 96.7%; in the experiment with OVCAR-8 ovarian, 94.9%; in the experiment on OVCAR-5 ovarian it was 91.3%; in the experiment with SK-OV-3 ovarian, 110%; in the experiment with IGROV1 ovarian, 102%. The growth in the experiment on OVCAR-3 ovarian is 101%; in the experiment with HS 578T breast, 101%; with NCI/ADR-RES ovarian it was 93%.

With `N=C(N)c1ccc(-c2ccc(-c3ccc(-c4cccs4)s3)s2)cc1`, the growth is 81.6% in the experiment on SR leukemia; 61% with RPMI-8226 leukemia; 101% with OVCAR-8 ovarian; 97.8% with OVCAR-5 ovarian; 90.7% with OVCAR-4 ovarian; 96.2% with IGROV1 ovarian. Further, the growth with OVCAR-3 ovarian was 94.7%; with HS 578T breast, 99.3%; in the experiment on NCI/ADR-RES ovarian, 98.6%.

For `CC[N+](CC)=c1cc2oc3cc(N(C)C)ccc3nc-2cc1C`, the growth in the experiment with SR leukemia was 59%; with RPMI-8226 leukemia it was 45.3%; in the experiment with OVCAR-8 ovarian, 8.33% (active); in the experiment on OVCAR-5 ovarian it was -27.6% (active); in the experiment with SK-OV-3 ovarian, 59.9%; with IGROV1 ovarian, -56.4% (active). Moreover, the growth in the experiment on OVCAR-3 ovarian is -55.6% (active); in the experiment with HS 578T breast it was 89.1%; in the experiment on NCI/ADR-RES ovarian, 79.3%.

`CCCCCCCCCCCCNC(=O)[C@H]1CSC(c2ccsc2)N1` (stereo partly specified): the growth is -44% (active) with SR leukemia; 34.3% in the experiment on RPMI-8226 leukemia; -49.4% (active) in the experiment on OVCAR-8 ovarian; -83.2% (active) with OVCAR-5 ovarian; -93.8% (active) in the experiment on SK-OV-3 ovarian; -66.7% (active) in the experiment with IGROV1 ovarian. In addition, the results for the growth in the experiment on OVCAR-3 ovarian, with HS 578T breast and in the experiment with NCI/ADR-RES ovarian were -86.8% (active), -56.5% (active) and -61.5% (active), respectively.

As to `COc1cc(-c2nn(C(=O)NS(=O)(=O)c3ccccc3)cc2-c2ccncc2)ccc1Cl`, the growth was 89.1% in the experiment with SR leukemia; 74.2% in the experiment on RPMI-8226 leukemia; 20.4% with OVCAR-8 ovarian; 99.9% with OVCAR-5 ovarian; 82.1% in the experiment on SK-OV-3 ovarian; 78.6% in the experiment with IGROV1 ovarian. Also, the growth in the experiment with OVCAR-3 ovarian was 106%; in the experiment with HS 578T breast, 79.4%; in the experiment on NCI/ADR-RES ovarian, 82.3%.

Take `CN(C)CCCN(c1nc(C(Cl)(Cl)Cl)ns1)c1nc(C(Cl)(Cl)Cl)ns1`: the growth with SR leukemia was 17.1%; with RPMI-8226 leukemia it was 9.37% (active); with OVCAR-8 ovarian it was 55.3%; in the experiment with OVCAR-5 ovarian, 66.5%; in the experiment on SK-OV-3 ovarian it was 86.6%; in the experiment with IGROV1 ovarian it was 36.6%. Further, the growth in the experiment with OVCAR-3 ovarian was 31.7%; in the experiment with HS 578T breast it was 46%; in the experiment on NCI/ADR-RES ovarian it was 48.8%.

`CCOC(=O)c1ccc2c(c1)c1c(C)c3cccnc3c(C)c1n2C`: the growth in the experiment on SR leukemia was 16.1%; with RPMI-8226 leukemia it was 62.8%; in the experiment with OVCAR-8 ovarian, 46.2%; in the experiment with OVCAR-5 ovarian it was 69.3%; in the experiment with SK-OV-3 ovarian it was 84.1%; in the experiment on IGROV1 ovarian, 24.1%. The results for the growth in the experiment on OVCAR-3 ovarian, in the experiment on HS 578T breast and with NCI/ADR-RES ovarian were 69.8%, 85.2% and 48.4%, respectively.

For `CN1CCN(Cc2ccc(NC(=O)c3cncc(C#Cc4cnc(N)c5cnccc45)c3)cc2C(F)(F)F)CC1`, the growth with SR leukemia is 11%; with RPMI-8226 leukemia it was -16.7% (active); in the experiment on OVCAR-8 ovarian, 23.8%; in the experiment with OVCAR-5 ovarian, 2.45% (active); with SK-OV-3 ovarian, -26.8% (active); in the experiment with IGROV1 ovarian, -8.29% (active). For the same compound, the growth is 35.7% in the experiment on OVCAR-3 ovarian, -18% (active) with HS 578T breast and 65.9% in the experiment on NCI/ADR-RES ovarian.

With `COc1ccc(-c2ccc(-c3ccc(C(=N)N)cn3)s2)cc1OC`, the growth is 63.1% in the experiment with SR leukemia; 89% in the experiment with RPMI-8226 leukemia; 102% with OVCAR-8 ovarian; 103% in the experiment with OVCAR-5 ovarian; 96.1% in the experiment on OVCAR-4 ovarian; 101% in the experiment with IGROV1 ovarian. The growth in the experiment on OVCAR-3 ovarian is 109%; in the experiment on HS 578T breast it was 97.2%; in the experiment on NCI/ADR-RES ovarian it was 108%.

On to `OC(c1cc2cc(Br)ccc2c2cc(Br)ccc12)C1CCCCN1` (stereo unspecified), for which the growth in the experiment on SR leukemia was -74.1% (active); with RPMI-8226 leukemia, -38.9% (active); with OVCAR-8 ovarian it was -69.4% (active); in the experiment with OVCAR-5 ovarian, -76.5% (active); in the experiment with SK-OV-3 ovarian, -55.4% (active); in the experiment on IGROV1 ovarian, -67% (active). Besides, the growth was -91.9% (active) with OVCAR-3 ovarian, -53.1% (active) in the experiment with HS 578T breast and -65.1% (active) with NCI/ADR-RES ovarian.

Consider `Cc1ccc(S(=O)(=O)NC(=O)n2cc(-c3ccncc3)c(-c3ccc(Cl)c(O)c3)n2)cc1`, for which the growth in the experiment on SR leukemia was 83.3%; in the experiment on RPMI-8226 leukemia it was 99.9%; with OVCAR-8 ovarian, 99%; in the experiment on OVCAR-5 ovarian, 114%; in the experiment on SK-OV-3 ovarian, 101%; in the experiment with IGROV1 ovarian, 112%. In addition, the results for the growth in the experiment with OVCAR-3 ovarian, with HS 578T breast and in the experiment on NCI/ADR-RES ovarian were 146%, 107% and 104%, respectively.

As for `CCCCCCCCCCCCNC(=O)[C@H]1CSC(c2cc3ccccc3s2)N1` (stereo partly specified), the growth in the experiment with SR leukemia was -34.6% (active); with RPMI-8226 leukemia it was 18.7%; in the experiment on OVCAR-8 ovarian, -32.9% (active); in the experiment on OVCAR-5 ovarian, 20.5%; in the experiment with SK-OV-3 ovarian, -30.1% (active); in the experiment on IGROV1 ovarian, -63.2% (active). Further, the growth in the experiment with OVCAR-3 ovarian is -61.3% (active); in the experiment with HS 578T breast, -41.4% (active); in the experiment on NCI/ADR-RES ovarian, -18.1% (active).

On to `O=[N+]([O-])c1ccc(C(c2ccccc2)c2ccccc2)cc1`, for which the growth in the experiment on SR leukemia is 90.8%; in the experiment on RPMI-8226 leukemia, 98.1%; in the experiment on OVCAR-8 ovarian, 107%; in the experiment with OVCAR-5 ovarian, 96.6%; with SK-OV-3 ovarian, 102%; in the experiment with IGROV1 ovarian it was 84.4%. Further, the growth is 98.9% in the experiment with OVCAR-3 ovarian, 109% in the experiment on HS 578T breast and 88.8% in the experiment on NCI/ADR-RES ovarian.
